Experimental data: PubChem BioAssay (NCI)
The panel holds about 79,000 compounds, 15% with a hit somewhere; the sample as a whole holds those more often. A number with no mark means an inactive call. Calls of active or inactive are those of the source. Cut-off read from the data, not from the text of the source: active = growth inhibition above about 70%; inactive = the rest.

What was measured:
[1] = NCI Yeast Anticancer Drug Screen. Data for the rad50 strain (AID 155);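 note: 0% = growth of vehicle-only cultures of the same strain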; settings: S. cerevisiae rad50 strain growth inhibition, active compounds read high
In short: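 Readout: growth inhibition relative to vehicle-treated cultures. Compound exposure was carried out in a genetically defined yeast strain deficient in DNA damage repair.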

[2] = NCI Yeast Anticancer Drug Screen. Data for the mec2-1 strain (AID 157); settings: S. cerevisiae mec2-1 strain, active compounds read high
In short: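 Each compound was tested on mec2-1 yeast, a strain altered in DNA damage repair or cell cycle control. Growth inhibition is reported relative to vehicle.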

[3] = NCI Yeast Anticancer Drug Screen. Data for the sgs1 mgt1 strain (AID 161);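 note: 0% = growth of cultures given vehicle only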; settings: S. cerevisiae sgs1 mgt1 strain, active compounds read high
In short: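 Test agents were incubated with a DNA-repair-mutant yeast strain. Growth was then read and compared against vehicle-treated controls.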

[4] = NCI Yeast Anticancer Drug Screen. Data for the cln2 rad14 strain (AID 165);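 note: 0% = growth equal to vehicle treated cultures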; settings: S. cerevisiae cln2 rad14 strain, active compounds read high
In short: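 Test compounds were added to cln2 rad14 yeast cultures; inhibition of growth was then determined by comparison with vehicle treatment.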

[5] = NCI Yeast Anticancer Drug Screen. Data for the bub3 strain (AID 167); settings: S. cerevisiae bub3 mutant strain, active compounds read high
In short: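 Readout: yeast growth inhibition, expressed relative to vehicle-only wells. The test organism is a mutant strain from a panel with lesions in DNA repair or checkpoint genes.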

[6] = NCI Yeast Anticancer Drug Screen. Data for the mlh1 rad18 strain (AID 175); settings: S. cerevisiae mlh1 rad18 strain growth inhibition, active compounds read high
In short: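 Inhibition values reflect reduced growth of mutant yeast versus vehicle-treated controls following compound exposure; the mutations affect DNA damage repair.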

[7] = at 5.0 µM (retest, dose inferred, filed as 0.5)
[8] = at 50.0 µM (retest, dose inferred, filed as 5.0)

Row | SMILES | growth inhibition [1, 7] | growth inhibition [1, 8] | growth inhibition ([1]; at 50.0 µM) | growth inhibition [2, 7] | growth inhibition [2, 8] | growth inhibition ([2]; at 50.0 µM) | growth inhibition [3, 7] | growth inhibition [3, 8] | growth inhibition ([3]; at 50.0 µM) | growth inhibition [4, 7] | growth inhibition [4, 8] | growth inhibition ([4]; at 50.0 µM) | growth inhibition [5, 7] | growth inhibition [5, 8] | growth inhibition ([5]; at 50.0 µM) | growth inhibition [6, 7] | growth inhibition [6, 8] | growth inhibition ([6]; at 50.0 µM)
1 | Nc1ccc(SSc2ccc(N)cc2)cc1 | -2% | 97% (active) | 93% (active) | -3% | 98% (active) | 61.5% | 2% | 97% (active) | 57.6% | -7% | 72% (active) | 94.1% (active) | 0% | 98% (active) | 95.3% (active) | -1% | 98% (active) | 96.4% (active)
2 | C=CC[C@]1(C(C)C(OC(C)=O)c2ccc3c(c2)OCO3)C[C@@H](OC)C=CC1=O (some centres not stated) | 10% | 98% (active) | 10.5% | 10% | 98% (active) | -0.85% | 10% | 98% (active) | -0.2% | -3% | 98% (active) | -12.7% | 4% | 98% (active) | 1.4% | 9% | 98% (active) | 40%
3 | O=c1cc(CI)oc2ccccc12 | 34% | 99% (active) | 99.4% (active) | 57% | 99% (active) | 99.5% (active) | 46% | 99% (active) | 99.6% (active) | 20% | 100% (active) | 85.7% (active) | 45% | 99% (active) | 94% (active) | 36% | 99% (active) | 99.5% (active)
4 | O=S(=O)(O)c1cc(N=Nc2ccc(O)c(O)c2)ccc1/C=C/c1ccc(N=Nc2ccc(O)c(O)c2)cc1S(=O)(=O)O | 29% | 83% (active) | 57% | 30% | 89% (active) | 67.6% | 23% | 89% (active) | 68.5% | 31% | 31% | 18.8% | 34% | 86% (active) | 76.3% (active) | 33% | 83% (active) | 75.4% (active)
5 | Cc1ccc2nc(C[n+]3ccc4ccccc4c3)ccc2c1 | -1% | 28% | 53.5% | -1% | 17% | 50.2% | -2% | 47% | 44.4% | -5% | 5% | -1.8% | -1% | 38% | 43% | 0% | 16% | 55.9%
6 | CSc1nc(SC)c2cnn(Cc3ccccc3)c2n1 | -16% | 21% | -7.1% | -1% | -15% | 4.9% | -15% | 25% | 9.7% | -11% | -4% | 2.35% | -8% | 18% | 1.3% | 18% | 7% | 16.9%
7 | CSC(=S)NN=C1CCCCC1 | 59% | 97% (active) | 90.9% (active) | 47% | 98% (active) | 88.5% (active) | 49% | 97% (active) | 93.8% (active) | 9% | 78% (active) | 58.6% | 81% (active) | 97% (active) | 93.7% (active) | 55% | 96% (active) | 90.8% (active)
8 | CCOC(=O)NC(NC(=O)OCC)C(=O)Nc1cccc2c(OC(=O)C(NC(=O)OCC)NC(=O)OCC)c(N=Nc3ccc(S(=O)(=O)Nc4nccs4)cc3)cc(N=Nc3ccc(S(=O)(=O)Nc4nccs4)cc3)c12 (tested in a mixture with another compound) | 94% (active) | 43% | 78.7% (active) | 97% (active) | 59% | 74.9% (active) | 96% (active) | 58% | 65.8% | 95% (active) | 70% (active) | 70.3% (active) | 95% (active) | 59% | 61.8% | 88% (active) | 29% | 83.1% (active)
9 | O=C(O)c1ccc(/C=C2\COc3ccccc3C2=O)cc1 | 5% | 85% (active) | 62.6% | 14% | 92% (active) | 67% | 13% | 96% (active) | 83.1% (active) | 5% | 80% (active) | 52.8% | 24% | 94% (active) | 68.2% | 4% | 91% (active) | 84.5% (active)
